Results: publication PMC7862700, “An all-to-all approach to the identification of sequence-specific readers for epigenetic DNA modifications on cytosine”

Key:
Assay in all cases: DAPPL (digital affinity profiling via proximity ligation, sequencing); 10 mM Tris-HCl pH 7.5, 50 mM NaCl, 1 mM DTT, 4% glycerol, room temperature, 30 min; GST-TFs on glutathione beads, 16-mer random dsDNA library, 0.1% formaldehyde crosslink after washing; high values mean tight binding
Details in all cases: protein: recombinant; tags: N-terminal GST; dsDNA, one strand shown
FLI1 = target: T1, FLI1 (Homo sapiens, UniProt Q01543 1-452)
T1 sequence: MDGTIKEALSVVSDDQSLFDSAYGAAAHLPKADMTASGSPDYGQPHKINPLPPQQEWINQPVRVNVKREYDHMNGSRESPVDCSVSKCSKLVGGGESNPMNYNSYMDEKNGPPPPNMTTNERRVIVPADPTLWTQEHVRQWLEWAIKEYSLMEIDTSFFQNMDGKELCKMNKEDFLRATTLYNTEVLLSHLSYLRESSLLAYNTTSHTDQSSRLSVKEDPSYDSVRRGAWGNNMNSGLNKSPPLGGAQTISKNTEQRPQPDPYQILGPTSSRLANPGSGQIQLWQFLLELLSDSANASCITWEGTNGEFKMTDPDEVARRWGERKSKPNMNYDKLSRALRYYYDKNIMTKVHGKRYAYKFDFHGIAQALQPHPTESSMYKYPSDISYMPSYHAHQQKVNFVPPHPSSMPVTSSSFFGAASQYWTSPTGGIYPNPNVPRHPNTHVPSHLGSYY
Summary of the method: (§1)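 After expression in yeast as GST fusions, human transcription factors were bound to glutathione beads, DNA-barcoded and mixed with a tag-only sample. The pools were incubated with 200 nmole of a 16-mer random double-stranded DNA library in Tris/NaCl/DTT/glycerol buffer (30 min, room temperature), washed and crosslinked with 0.1% formaldehyde. Proximity ligation with BsaI/T4 ligase ran for 1 h at 37 °C, before PCR amplification and sequencing on an Illumina NextSeq500. Binding signal is a hexamer's read frequency for a factor divided by its frequency for the tag-only sample.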

ELK1 = target: T2, ELK1 (Homo sapiens, UniProt P19419 1-428)
T2 sequence: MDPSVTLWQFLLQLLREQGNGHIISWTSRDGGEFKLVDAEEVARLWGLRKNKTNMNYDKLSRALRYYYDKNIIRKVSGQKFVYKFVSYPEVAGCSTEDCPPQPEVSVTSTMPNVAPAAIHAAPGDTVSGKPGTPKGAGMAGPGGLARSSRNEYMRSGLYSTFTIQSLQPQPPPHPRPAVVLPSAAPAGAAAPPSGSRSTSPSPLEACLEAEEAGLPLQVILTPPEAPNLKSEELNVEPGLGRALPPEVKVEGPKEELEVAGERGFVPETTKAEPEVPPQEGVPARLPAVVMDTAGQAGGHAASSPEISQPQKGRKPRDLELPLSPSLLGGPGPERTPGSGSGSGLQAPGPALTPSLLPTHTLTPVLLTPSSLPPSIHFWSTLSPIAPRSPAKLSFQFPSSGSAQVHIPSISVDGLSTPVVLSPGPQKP
Summary of the method: as §1

GABPA = target: T3, GABPA (Homo sapiens, UniProt Q06546 1-454)
T3 sequence: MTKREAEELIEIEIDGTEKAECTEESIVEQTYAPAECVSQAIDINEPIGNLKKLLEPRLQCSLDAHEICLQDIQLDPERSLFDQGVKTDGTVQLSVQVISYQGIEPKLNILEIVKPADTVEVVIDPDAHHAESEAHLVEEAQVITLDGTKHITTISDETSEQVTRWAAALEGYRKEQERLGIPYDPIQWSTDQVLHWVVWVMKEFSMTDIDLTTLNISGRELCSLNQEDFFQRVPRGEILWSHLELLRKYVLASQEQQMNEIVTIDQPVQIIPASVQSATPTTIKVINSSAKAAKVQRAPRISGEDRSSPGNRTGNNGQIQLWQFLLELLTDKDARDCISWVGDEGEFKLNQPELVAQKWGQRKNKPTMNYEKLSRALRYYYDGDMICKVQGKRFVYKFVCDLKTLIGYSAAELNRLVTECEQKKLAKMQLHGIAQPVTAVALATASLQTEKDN
Summary of the method: as §1

ERG = target: T4, ERG (Homo sapiens, UniProt P11308 1-479)
T4 sequence: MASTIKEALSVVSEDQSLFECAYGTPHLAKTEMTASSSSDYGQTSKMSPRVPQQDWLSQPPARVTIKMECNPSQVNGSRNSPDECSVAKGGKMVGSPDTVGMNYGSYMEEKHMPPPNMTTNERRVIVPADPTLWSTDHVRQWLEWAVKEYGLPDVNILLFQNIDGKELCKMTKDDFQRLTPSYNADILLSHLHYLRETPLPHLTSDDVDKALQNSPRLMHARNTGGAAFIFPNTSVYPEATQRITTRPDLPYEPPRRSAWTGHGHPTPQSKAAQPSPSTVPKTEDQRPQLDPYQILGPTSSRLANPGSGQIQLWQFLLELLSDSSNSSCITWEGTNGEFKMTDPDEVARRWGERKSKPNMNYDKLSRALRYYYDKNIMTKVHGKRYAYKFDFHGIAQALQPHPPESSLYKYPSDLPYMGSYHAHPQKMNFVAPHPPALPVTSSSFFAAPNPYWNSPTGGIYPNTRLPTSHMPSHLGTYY
Summary of the method: as §1

ELF1 = ELF1 (Homo sapiens, UniProt P32519 1-619)
Summary of the method: as §1

EHF = target: T5, EHF (Homo sapiens, UniProt Q9NZC4 1-300)
T5 sequence: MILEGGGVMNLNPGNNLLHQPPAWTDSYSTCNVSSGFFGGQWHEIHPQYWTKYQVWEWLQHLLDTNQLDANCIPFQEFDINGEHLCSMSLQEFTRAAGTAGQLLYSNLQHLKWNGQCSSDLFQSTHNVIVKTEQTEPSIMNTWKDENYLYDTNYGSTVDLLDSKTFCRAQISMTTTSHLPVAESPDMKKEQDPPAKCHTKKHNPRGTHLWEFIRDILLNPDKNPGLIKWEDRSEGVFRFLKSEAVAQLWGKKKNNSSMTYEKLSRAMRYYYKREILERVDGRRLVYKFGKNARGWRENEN
Summary of the method: as §1

SPI1 = SPI1 (Homo sapiens, UniProt P17947 1-270)
Summary of the method: as §1

SPIB = SPIB (Homo sapiens, UniProt Q01892 1-262)
Summary of the method: as §1

ELK3 = target: T6, ELK3 (Homo sapiens, UniProt P41970 1-407)
T6 sequence: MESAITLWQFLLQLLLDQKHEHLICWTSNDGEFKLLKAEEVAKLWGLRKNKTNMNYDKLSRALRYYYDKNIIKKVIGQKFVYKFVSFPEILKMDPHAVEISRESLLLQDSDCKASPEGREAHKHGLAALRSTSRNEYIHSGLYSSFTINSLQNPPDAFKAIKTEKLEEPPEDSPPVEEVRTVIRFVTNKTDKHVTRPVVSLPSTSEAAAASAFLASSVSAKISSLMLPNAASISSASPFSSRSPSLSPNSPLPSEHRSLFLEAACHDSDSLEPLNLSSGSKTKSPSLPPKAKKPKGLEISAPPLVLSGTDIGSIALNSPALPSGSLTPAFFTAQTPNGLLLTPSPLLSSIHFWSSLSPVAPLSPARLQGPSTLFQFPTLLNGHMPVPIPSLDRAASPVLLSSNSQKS
Summary of the method: as §1

FEV = target: T7, FEV (Homo sapiens, UniProt Q99581 1-238)
T7 sequence: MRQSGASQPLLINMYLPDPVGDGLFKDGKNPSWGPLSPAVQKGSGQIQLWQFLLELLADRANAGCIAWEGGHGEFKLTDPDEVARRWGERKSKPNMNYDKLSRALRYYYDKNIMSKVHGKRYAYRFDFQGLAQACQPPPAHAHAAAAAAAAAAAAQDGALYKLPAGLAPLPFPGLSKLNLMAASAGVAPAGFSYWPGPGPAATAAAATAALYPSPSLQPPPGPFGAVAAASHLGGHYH
Summary of the method: as §1

ETV5 = ETV5 (Homo sapiens, UniProt P41161 1-510)
Summary of the method: as §1

SPIC = target: T8, SPIC (Homo sapiens, UniProt Q8N5J4 1-248)
T8 sequence: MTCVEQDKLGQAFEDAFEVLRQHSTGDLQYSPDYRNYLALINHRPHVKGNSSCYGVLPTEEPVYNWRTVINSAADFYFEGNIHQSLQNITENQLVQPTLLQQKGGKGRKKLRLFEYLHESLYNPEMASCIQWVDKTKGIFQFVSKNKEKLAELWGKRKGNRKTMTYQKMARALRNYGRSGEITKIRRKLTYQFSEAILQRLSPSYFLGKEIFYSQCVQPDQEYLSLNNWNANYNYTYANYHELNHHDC
Summary of the method: as §1

ELF4 = ELF4 (Homo sapiens, UniProt Q99607 1-663)
Summary of the method: as §1

ETV1 = ETV1 (Homo sapiens, UniProt P50549 1-477)
Summary of the method: as §1

ERF = target: T9, ERF (Homo sapiens, UniProt P50548 1-548)
T9 sequence: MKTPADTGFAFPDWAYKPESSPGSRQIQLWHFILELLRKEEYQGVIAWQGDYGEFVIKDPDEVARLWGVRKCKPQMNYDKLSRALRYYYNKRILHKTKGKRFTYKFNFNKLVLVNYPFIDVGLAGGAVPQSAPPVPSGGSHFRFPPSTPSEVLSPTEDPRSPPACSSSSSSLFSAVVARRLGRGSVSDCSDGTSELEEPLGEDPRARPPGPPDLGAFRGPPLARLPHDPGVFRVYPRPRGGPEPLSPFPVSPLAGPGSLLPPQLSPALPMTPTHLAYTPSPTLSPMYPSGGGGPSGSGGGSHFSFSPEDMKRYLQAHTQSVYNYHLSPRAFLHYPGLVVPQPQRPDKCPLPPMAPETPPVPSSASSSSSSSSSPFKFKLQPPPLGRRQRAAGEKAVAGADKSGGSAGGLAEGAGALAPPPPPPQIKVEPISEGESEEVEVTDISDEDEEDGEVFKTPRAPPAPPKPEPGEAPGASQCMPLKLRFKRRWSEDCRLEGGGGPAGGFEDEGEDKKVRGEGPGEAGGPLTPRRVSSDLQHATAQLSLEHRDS
Summary of the method: as §1

ETV3L = target: T10, ETV3L (Homo sapiens, UniProt Q6ZN32 1-361)
T10 sequence: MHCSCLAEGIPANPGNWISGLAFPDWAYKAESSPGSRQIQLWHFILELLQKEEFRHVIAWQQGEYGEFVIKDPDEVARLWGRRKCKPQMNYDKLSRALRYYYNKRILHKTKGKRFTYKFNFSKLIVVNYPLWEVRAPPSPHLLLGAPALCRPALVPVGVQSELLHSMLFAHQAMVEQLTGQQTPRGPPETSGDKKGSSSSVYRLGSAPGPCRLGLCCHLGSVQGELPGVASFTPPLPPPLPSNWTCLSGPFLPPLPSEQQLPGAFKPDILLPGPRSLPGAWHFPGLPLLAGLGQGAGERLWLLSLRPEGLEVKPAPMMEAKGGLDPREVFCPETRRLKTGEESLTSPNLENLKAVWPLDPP
Summary of the method: as §1

ETS2 = target: T11, ETS2 (Homo sapiens, UniProt P15036 1-469)
T11 sequence: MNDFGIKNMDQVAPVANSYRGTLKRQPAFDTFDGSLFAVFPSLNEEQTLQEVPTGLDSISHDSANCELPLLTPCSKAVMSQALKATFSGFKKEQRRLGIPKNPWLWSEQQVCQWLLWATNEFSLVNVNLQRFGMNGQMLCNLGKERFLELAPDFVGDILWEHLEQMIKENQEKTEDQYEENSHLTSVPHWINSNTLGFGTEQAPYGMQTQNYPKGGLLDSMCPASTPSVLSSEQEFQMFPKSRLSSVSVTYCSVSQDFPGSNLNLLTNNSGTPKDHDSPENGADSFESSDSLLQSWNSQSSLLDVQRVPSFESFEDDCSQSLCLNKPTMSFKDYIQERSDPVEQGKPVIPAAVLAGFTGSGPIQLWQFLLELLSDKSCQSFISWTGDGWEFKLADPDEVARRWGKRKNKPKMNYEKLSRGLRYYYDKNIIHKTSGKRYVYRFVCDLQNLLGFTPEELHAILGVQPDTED
Summary of the method: as §1

SPDEF = target: T12, SPDEF (Homo sapiens, UniProt O95238 1-335)
T12 sequence: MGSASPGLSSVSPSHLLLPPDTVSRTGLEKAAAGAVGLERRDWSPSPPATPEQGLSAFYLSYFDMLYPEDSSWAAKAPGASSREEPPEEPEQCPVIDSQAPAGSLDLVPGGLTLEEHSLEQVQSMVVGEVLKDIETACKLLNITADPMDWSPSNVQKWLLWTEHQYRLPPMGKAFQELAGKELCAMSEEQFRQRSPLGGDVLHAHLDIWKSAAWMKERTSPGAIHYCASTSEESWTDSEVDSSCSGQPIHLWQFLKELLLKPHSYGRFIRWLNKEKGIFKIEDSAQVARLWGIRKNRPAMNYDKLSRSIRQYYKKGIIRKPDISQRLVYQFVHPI
Summary of the method: as §1

ETV3 = target: T13, ETV3 (Homo sapiens, UniProt P41162-2 1-143)
T13 sequence: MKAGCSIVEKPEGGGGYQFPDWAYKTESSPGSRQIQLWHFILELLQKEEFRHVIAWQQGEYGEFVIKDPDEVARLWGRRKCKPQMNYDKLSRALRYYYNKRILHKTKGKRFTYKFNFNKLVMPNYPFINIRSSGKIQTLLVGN
Summary of the method: as §1

ETV6 = ETV6 (Homo sapiens, UniProt P41212 1-452)
Summary of the method: as §1

Chain of ELF4 (Q99607 whole entry): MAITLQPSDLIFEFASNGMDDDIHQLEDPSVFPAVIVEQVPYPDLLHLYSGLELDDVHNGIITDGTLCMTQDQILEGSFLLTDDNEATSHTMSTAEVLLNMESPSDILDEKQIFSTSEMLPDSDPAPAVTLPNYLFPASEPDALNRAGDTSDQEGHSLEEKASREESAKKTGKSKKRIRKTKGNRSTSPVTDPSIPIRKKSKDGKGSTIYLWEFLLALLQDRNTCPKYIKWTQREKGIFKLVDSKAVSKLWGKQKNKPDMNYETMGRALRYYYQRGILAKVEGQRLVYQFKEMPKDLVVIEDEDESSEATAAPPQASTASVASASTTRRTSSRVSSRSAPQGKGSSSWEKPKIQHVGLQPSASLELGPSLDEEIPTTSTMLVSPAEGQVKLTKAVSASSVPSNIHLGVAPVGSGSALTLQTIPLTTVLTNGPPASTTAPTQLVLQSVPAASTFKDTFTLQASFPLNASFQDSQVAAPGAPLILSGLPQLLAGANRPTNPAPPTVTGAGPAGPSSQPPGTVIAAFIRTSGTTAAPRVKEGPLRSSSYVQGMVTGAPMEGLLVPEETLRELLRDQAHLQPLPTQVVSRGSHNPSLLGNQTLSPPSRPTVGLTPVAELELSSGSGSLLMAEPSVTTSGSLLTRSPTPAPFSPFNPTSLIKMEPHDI
Chain of ETV5 (P41161 whole entry): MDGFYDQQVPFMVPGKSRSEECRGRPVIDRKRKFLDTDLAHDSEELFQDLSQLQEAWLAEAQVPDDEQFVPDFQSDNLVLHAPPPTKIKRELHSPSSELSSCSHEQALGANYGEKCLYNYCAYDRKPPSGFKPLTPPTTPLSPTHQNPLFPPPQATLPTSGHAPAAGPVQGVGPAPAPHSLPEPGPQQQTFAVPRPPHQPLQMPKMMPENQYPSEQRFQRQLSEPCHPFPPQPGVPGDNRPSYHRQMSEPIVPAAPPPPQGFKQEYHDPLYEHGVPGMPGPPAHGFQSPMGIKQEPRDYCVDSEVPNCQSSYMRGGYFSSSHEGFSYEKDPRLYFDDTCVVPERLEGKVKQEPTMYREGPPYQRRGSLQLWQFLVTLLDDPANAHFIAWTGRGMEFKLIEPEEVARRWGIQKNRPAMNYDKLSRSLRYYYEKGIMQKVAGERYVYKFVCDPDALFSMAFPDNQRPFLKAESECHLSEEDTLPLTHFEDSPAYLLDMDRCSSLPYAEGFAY
Chain of ETV1 (P50549 whole entry): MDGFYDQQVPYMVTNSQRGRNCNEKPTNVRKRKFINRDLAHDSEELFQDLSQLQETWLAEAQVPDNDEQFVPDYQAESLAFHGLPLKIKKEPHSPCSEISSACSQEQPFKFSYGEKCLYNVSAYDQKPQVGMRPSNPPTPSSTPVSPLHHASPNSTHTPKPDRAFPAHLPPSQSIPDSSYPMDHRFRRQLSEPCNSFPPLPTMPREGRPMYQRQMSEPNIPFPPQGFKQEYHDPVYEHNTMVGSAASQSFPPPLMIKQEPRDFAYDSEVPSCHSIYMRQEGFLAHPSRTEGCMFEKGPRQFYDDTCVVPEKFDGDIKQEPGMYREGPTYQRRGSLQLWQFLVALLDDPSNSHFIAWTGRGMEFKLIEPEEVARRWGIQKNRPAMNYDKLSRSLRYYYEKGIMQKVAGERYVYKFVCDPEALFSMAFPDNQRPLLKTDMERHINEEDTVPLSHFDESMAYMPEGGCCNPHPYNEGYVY
Chain of ELF1 (P32519 whole entry): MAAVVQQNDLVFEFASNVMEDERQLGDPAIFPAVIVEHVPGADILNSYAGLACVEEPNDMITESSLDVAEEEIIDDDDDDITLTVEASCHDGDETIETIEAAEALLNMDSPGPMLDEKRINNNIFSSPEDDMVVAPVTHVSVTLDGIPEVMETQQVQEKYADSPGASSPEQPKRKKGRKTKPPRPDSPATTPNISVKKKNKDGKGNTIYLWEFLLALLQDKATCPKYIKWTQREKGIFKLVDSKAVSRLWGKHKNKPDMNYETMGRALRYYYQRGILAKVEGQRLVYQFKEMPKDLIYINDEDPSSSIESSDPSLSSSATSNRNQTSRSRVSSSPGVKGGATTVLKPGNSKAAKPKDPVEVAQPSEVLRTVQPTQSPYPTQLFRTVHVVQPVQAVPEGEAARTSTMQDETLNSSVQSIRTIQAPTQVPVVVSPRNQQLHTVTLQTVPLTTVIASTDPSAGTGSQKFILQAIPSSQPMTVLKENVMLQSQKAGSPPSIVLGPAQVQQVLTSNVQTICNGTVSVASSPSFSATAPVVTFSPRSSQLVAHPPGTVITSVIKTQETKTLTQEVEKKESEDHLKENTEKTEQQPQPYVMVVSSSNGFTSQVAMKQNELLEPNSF
Chain of SPIB (Q01892 whole entry): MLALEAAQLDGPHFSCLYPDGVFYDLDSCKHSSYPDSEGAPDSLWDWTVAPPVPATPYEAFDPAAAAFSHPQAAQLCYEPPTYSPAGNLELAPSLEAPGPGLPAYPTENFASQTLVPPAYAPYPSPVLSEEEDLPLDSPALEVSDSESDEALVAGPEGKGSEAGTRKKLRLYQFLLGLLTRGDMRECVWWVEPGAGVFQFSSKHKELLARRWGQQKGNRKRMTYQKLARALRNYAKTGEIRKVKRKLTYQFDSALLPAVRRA
Chain of ETV6 (P41212 whole entry): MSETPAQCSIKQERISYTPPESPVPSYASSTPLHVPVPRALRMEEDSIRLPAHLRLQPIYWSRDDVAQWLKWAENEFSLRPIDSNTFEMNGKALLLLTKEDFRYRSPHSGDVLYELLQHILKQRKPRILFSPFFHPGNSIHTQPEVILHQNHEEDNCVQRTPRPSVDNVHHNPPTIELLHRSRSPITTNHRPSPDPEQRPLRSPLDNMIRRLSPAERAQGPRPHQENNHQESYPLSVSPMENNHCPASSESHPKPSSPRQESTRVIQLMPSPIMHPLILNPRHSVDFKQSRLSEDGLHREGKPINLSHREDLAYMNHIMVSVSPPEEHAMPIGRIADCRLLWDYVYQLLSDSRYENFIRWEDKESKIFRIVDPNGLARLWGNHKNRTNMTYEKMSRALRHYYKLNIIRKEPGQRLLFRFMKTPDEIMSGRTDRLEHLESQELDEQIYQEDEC

Sequence: CGTCGC
- binding signal (FLI1): 1.31 fold enrichment (6-mer frequency, TF over GST control)
- binding signal (ELK1): 1.2 fold enrichment (6-mer frequency, TF over GST control)
- binding signal (GABPA): 1.24 fold enrichment (6-mer frequency, TF over GST control)
- binding signal (ERG): 1.19 fold enrichment (6-mer frequency, TF over GST control)
- binding signal (ELF1): 1.21 fold enrichment (6-mer frequency, TF over GST control)
- binding signal (EHF): 1.14 fold enrichment (6-mer frequency, TF over GST control)
- binding signal (SPI1): 1.21 fold enrichment (6-mer frequency, TF over GST control)
- binding signal (SPIB): 1.25 fold enrichment (6-mer frequency, TF over GST control)
- binding signal (ELK3): 1.09 fold enrichment (6-mer frequency, TF over GST control)
- binding signal (FEV): 1.14 fold enrichment (6-mer frequency, TF over GST control)
- binding signal (ETV5): 1.12 fold enrichment (6-mer frequency, TF over GST control)
- binding signal (SPIC): 1.07 fold enrichment (6-mer frequency, TF over GST control)
- binding signal (ELF4): 1.06 fold enrichment (6-mer frequency, TF over GST control)
- binding signal (ETV1): 1.3 fold enrichment (6-mer frequency, TF over GST control)
- binding signal (ERF): 1.3 fold enrichment (6-mer frequency, TF over GST control)
- binding signal (ETV3L): 1.13 fold enrichment (6-mer frequency, TF over GST control)
- binding signal (ETS2): 1.14 fold enrichment (6-mer frequency, TF over GST control)
- binding signal (SPDEF): 1.24 fold enrichment (6-mer frequency, TF over GST control)
- binding signal (ETV3): 1.2 fold enrichment (6-mer frequency, TF over GST control)
- binding signal (ETV6): 1.2 fold enrichment (6-mer frequency, TF over GST control)
